Compound activity deposited in PubChem by National Center for Advancing Translational Sciences (NCATS).
Only some compounds are listed: those with a hit (about 19% of all), similar ones and a draw of the others.
Pf growth 48h = P. falciparum growth inhibition at 48 hours (one generation). P. falciparum luciferase growth in erythrocytes, 48 h. Potency, µM (top dose mostly 28.7 µM), for the others: top-dose activity change, negative = inhibition, hits mostly inhibitors. AID 504832. 310,000 tested, 5.9% active; note: potency is the fitted concentration of half-maximal effect; % is set by controls: 0 for no effect and ±100 for the full control effect
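Luminescence readout; reporter = integrated firefly luciferase in P. falciparum. RBC culture at 2% hematocrit, 0.1% parasitemia final, 37 C/5% CO2; decreased signal taken as growth inhibition.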
Lassa entry inh = inhibitors of Lassa virus binding or cell entry; Lassa virus pseudotype entry inhibition, cell reporter; Potency, µM (titrated, usually from 37.9 µM), inactives show at the highest dose activity change, negative = inhibition, usual class: inhibitors; AID 540256; 300,000 tested, 1.2% active; calls by dose curve; tested in HEK293 cells; note: potency is the fitted concentration of half-maximal effect; % is set by controls: 0 for no effect and ±100 for the full control effect; nearly all actives have a fitted effect of over 50% in size
CHX counter = counter-screen hit for Shiga toxin inhibitors, cycloheximide | AID 2314 | cell reporter, cycloheximide protein synthesis inhibition counterscreen | max response, % | 300,000 tested, 12% active; in the data active = max response mostly above about 13%, no sharp cut-off; inactive = mostly below about 14%; note: read at 38.3 µM for the half of the compounds with a filed dose; 0% is about no effect
Pf growth 96h = P. falciparum growth inhibition at 96 hour, primary screen for plastid delayed-death inhibitors; Potency, µM (highest dose often 28.7 µM), inactives show at the top dose activity change, negative = inhibition, usual class: inhibitors; AID 504834; P. falciparum luciferase reporter growth, 96 h; 320,000 tested, 6.9% active; note: potency is the fitted concentration of half-maximal effect; % is set by controls: 0 for no effect and ±100 for the full control effect
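Two parasite generations (96 h, 37 C, 5% CO2) of compound exposure in infected erythrocytes (0.05% parasitemia, 2% hematocrit). Luciferase-reporter P. falciparum; decreased luminescence indicates inhibited growth, aimed at apicoplast-acting delayed death.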
Shiga inhibitor = blocks Shiga toxin action in Vero cells; Vero cells, Shiga toxin protein synthesis inhibition reporter; inhibition, % at 38.7 µM; 290,000 tested, 9.2% active; in the data active = inhibition mostly above about 28%, no sharp cut-off; inactive = mostly below about 43%; note: 0% is about no effect
MARV entry inh = blocks Marburg virus binding to or entry into cells | Marburg virus pseudotyped entry inhibition, cell reporter | Potency, µM (doses to about 37.8 µM), for the others: top-dose activity change, negative = inhibition, actives largely listed as inhibitors | 300,000 tested, 1.8% active | AID 540276; calls by dose curve; tested in HEK293 cells; note: potency is the fitted concentration of half-maximal effect; % is set by controls: 0 for no effect and ±100 for the full control effect
* = called active by the depositor; ? = inconclusive; . = no result given; [ ] = dose if it differs, or a comment. Unless noted, calls come from the whole dose curve; as a rule, active = well fitted inhibition curve with a large enough effect; inconclusive = small, poorly fitted or top-dose-only effect, or another doubt; inactive = no such curve, though single readings can be large or run the other way.

SMILES	Pf growth 48h	Lassa entry inh	CHX counter	Pf growth 96h	Shiga inhibitor	MARV entry inh
Cc1ccnc(NC(=O)Nc2cccc(F)c2)c1	222%	6.5µM*	41*	7.4µM*	73*	?
CC(C)COn1c(=S)[nH]c2ccccc2c1=O	61%	-11%	27*	102%	55*	-24%
CCC(C)[C@H]1CN=C(N)N1CCCc1cc(OC)c(OC)c(OC)c1 (stereo partly drawn)	10µM*	.	-1	13µM*	-5	.
Cc1ccc(OCCn2c(=S)[nH]c3ccccc32)c(C(C)C)c1	12µM*	.	0	46%	-5	.
CCN(CC)C(=O)[C@@]1(c2ccccc2)C[C@@H]1CN	-7%	.	.	-4%	.	.
CCOC(=O)c1sc(NC(=S)NC(=O)CC(C)C)cc1C	-4%	-6%	43*	68%	49*	-19%
O=C(Nc1nccs1)c1sc2ccccc2c1Cl	-37%	13µM*	30*	47%	78*	7.1µM*
O=[N+]([O-])c1cc(-c2cnc3ccccc3n2)ccc1Oc1ccc(F)cc1	14%	18%	53*	67%	81*	16%
CN1CCN(c2ccc(NC(=O)Oc3ccccc3)cc2)CC1	.	4%	-3	?	-6	?
CCS(=O)(=O)N1CCN(Cc2ccc([N+](=O)[O-])cc2)CC1	22%	-1%	-3	?	-3	-4%
COc1ccc(Cl)cc1NC(=O)CN(C)C(=O)c1ccc(N2CCCCC2)c([N+](=O)[O-])c1	13µM*	?	.	?	.	?
COc1ccc(CN=CC2=C(O)CC(C)(C)CC2=O)cc1	.	11%	23*	-7%	40	?
Cc1nc2ccccc2nc1-c1ccc([N+](=O)[O-])cc1	.	0%[46.1 µM]	.	.	.	7%[46.1 µM]
Cc1nn(-c2ccccc2)c2sc(C(=O)N3CCCCC3)cc12	46%	?	48*	2%	114*	?
Cc1cc(=O)n2[nH]c(C)cc2n1	8%	9%	8	13%	13	1%[46.1 µM]
Cc1ccc(C)c(N2CCN(C(=O)CCNC(=O)Cn3ccc4ccccc4c3=O)CC2)c1	?	-18%	9	-17%	-13	10%
COc1ccc(/C=N/N=C/c2ccc(OC)c(O)c2)cc1O	?	-4%	36*	7%	55	1%
CCc1cccc(NC(=O)Cc2nc(-c3ccc(OC)cc3)no2)c1	.	-8%[46.1 µM]	.	.	.	.
Cc1ccc(NC(=O)[C@H]2O[C@@H]3OC(C)(C)O[C@@H]3[C@H]3OC(C)(C)O[C@H]32)cc1F	.	-11%[46.1 µM]	.	.	.	6%[46.1 µM]
CC(CC(=O)Nc1ccc(F)cc1)S(=O)(=O)c1ccc2c(c1)NC(=O)CO2 (stereo not drawn)	2%	.	-2	?	-8	.
O=C(/C=C/c1ccnc2ccccc12)c1cccs1	63%	?	38*	?	73*	3.2µM*
COc1ccc(-n2cc(CN[C@H]3CCCCNC3=O)c(-c3cccc(F)c3)n2)cc1	?	.	-2	?	17	.
COc1ccc(C2=C(SC)CC2=NC(C)(C)C)cc1	0%	7%	13*	-3%	30	?
O=c1c2c(nc3cc(-c4cccc(Cl)c4)[nH]n13)CCC2	31%	?	23	?	52*	?
O=C(NCCNc1ccc([N+](=O)[O-])cc1)c1ccccc1Br	?	1%	-2	?	18	?
SMILES	Pf growth 48h	Lassa entry inh	CHX counter	Pf growth 96h	Shiga inhibitor	MARV entry inh
CCN(C(=O)Cn1cc(C(C)=O)c2ccccc21)c1ccccc1	16%	.	-2	4%	-11	.
CCCc1cc(N2CCOCC2)n2ncc(-c3ccccc3)c2n1	29%	.	39*	38%	58*	.
COC(=O)c1ccc(C(NC(=O)c2cccnc2)NC(=O)c2cccnc2)cc1	154%	-2%[46.1 µM]	30*	34%	66*	12%[46.1 µM]
Cc1cc(C)c(C(=O)CSc2nnc(-c3ccccc3Br)o2)cc1C	13%	1%	-3	?	6	10%
CC(CC(=O)N1CCc2ccccc21)S(=O)(=O)c1ccc2c(c1)NC(=O)CO2 (stereo not drawn)	-4%	-3%[46.1 µM]	4	10µM*	6	15%[46.1 µM]
CC1(C)CC(=O)C(/C=N/c2ccccn2)=C(O)C1	-10%	-6%	7	-38%	11	-2%
NC(=O)C1CCN(C(=S)c2ccc(-c3ccc(Br)cc3)o2)CC1	170%	8%	37*	-32%	78*	15%[46.1 µM]
COc1cc2c(cc1OC)C(C)N(C(=O)Cn1ncc3c1-c1ccccc1OC3)CC2 (stereo not drawn)	?	-12%	-5	?	-13	-21%
COc1ccccc1/C=C1\Cc2ccccc2C1=O	30%	.	32*	42%	51*	.
CC12CC(NC(=O)N1Cc1ccccc1)c1ccccc1O2 (stereo not drawn)	-14%	2%	-7	?	-5	15%
CCc1cccc(OCC(=O)Nc2cc(Cl)ccc2-n2cncn2)c1	13µM*	.	.	?	.	.
OC(CNCc1ccccc1F)(c1ccc(F)cc1)c1ccc(F)cc1	?	3%	14	?	23	-11%[46.1 µM]
CCOC(=O)c1c(NC(=O)COC)sc(C(C)=O)c1C	52%	-8%	-2	18%	-2	3%
COc1ccc(CCNC(=O)COC(=O)Cc2ccccc2)cc1	3%	5%	1	-8%	-15	?
NC(=O)CNC(=O)[C@@H]1CC2(CC(c3cccc(Br)c3)=NO2)CN1C(=O)c1ccc(Br)cc1 (stereo partly drawn)	32%	.	-1	0%	-19	5%
CC(=O)c1c(C)[nH]c(C(=O)OCC(=O)Nc2cc(S(=O)(=O)N3CCCC3)ccc2Cl)c1C	-22%	?	1	24%	-6	?
O=C(Cn1cnc2ccccc2c1=O)NNC(=O)c1cccc([N+](=O)[O-])c1	1%	.	.	-18%	.	.
O=C(N/N=C/c1sc(N2CCOCC2)nc1-c1ccccc1)c1ccccc1F	?	?	-1	?	-8	1%[46.1 µM]
O=C(CN1C(=O)NC2(CCCC2)C1=O)N1CCN(S(=O)(=O)c2ccccc2F)CC1	0%	-14%	-3	7%	-8	?
COc1cc(NC(=O)Cc2c(C(=O)O)n(C)c3ccccc23)cc(OC)c1OC	13%	6%	-1	-21%	-8	0%
O=C(Nc1ccn(Cc2ccccc2F)n1)c1ccc(COc2cc(Cl)ccc2Cl)o1	?	?	8	?	-14	?
C=CCn1cccc(/C=C/C(=O)c2ccc(C(C)(C)C)cc2)c1=S	?	16µM*	-2	?	17	?
